The target of this test is CTSH. The test is described as follows: pooled miR-30 sensor sort-seq; sequence = guide strand. Particulars: shRNA.
Regarding TTCCTCGTCATAGATTGTGATG, the sensor-assay potency score (higher = more potent) was -1.43.

On to TCGTCATAGATTGTGATGTTGG, for which the sensor-assay potency score (higher = more potent) is -0.963. Consider TTCAGCAAAGCTCATGTCTGAA, for which the sensor-assay potency score (higher = more potent) was -0.714. TTATCTTCCTCCAGTTGCTGGC registered a sensor-assay potency score (higher = more potent) of -0.0224.

TACTGTAGGTCTTACGGTGCTT displayed a sensor-assay potency score (higher = more potent) of -0.0767. For TTTATCTGGAGTTTTATGGCAG the value was -0.245. Regarding TTTGGTGGCTGAGCAATTCTGA, the sensor-assay potency score (higher = more potent) was -0.218. For TTACGGTGCTTAGACATCCATG, the sensor-assay potency score (higher = more potent) was -1.04. With TTCAGTGCCATTTTAAATGTGT the figure was 0.219; with TTATCTGGAGTTTTATGGCAGG, -0.729.

These data come from the OligoGym collection.
Also: reference of the scale not given here.
